# Reference: PubChem BioAssay AID1117283 (Broad Institute, 2014)
# Measured potencies and affinities stand elsewhere. Calls of active or inactive are those of the source.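 How the source made its calls: active means fluorescent signal decreased by at least 40%; inconclusive means no clear call, values can overlap the other calls; inactive means the rest, including activity opposite to the expected direction.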
# Experiment: fibronectin fibrillogenesis inhibitors in fibroblasts, dose response, AH1F cells, Alexa488-fibronectin fluorescence, cherry-pick, set 2 (AID 1117283);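 further: AH1F fibroblasts given Alexa488-labelled fibronectin at 24 nM final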
# Conditions: Alexa488-fibronectin deposition fluorescence, overnight; series mostly up to 35 µM
row,Structure (SMILES),outcome
1,C[C@H](CO)N1C[C@H](C)[C@@H](CN(C)Cc2ccc(-c3ccccc3)cc2)Oc2ccc(NC(=O)CCCN(C)C)cc2C1=O,inactive
2,Cc1cc(C)n2ncc(C(=O)NCc3ccc(Cl)cc3)c2n1,inactive
3,O=S(=O)(c1cccc(F)c1)N1CC[C@@H]2[C@H](CO)Nc3ccc(-c4cccc(F)c4)cc3[C@@H]21,inactive
4,COc1ccc(CCNC(=O)C2CCN(Cc3nc(-c4ccccc4F)oc3C)CC2)cc1OC,inactive
5,N#C[C@H]1[C@@H](c2ccccc2C2=CCCCC2)[C@H](CO)N1S(=O)(=O)c1ccccc1,inactive
6,CN(C)C(=O)c1ccc(-c2ccc3c(c2)[C@H]2[C@H](CCN2C(=O)c2ccc(F)cc2)[C@H](CO)N3C)cc1,inactive
7,COCC(=O)Nc1ccc2c(c1)C(=O)N(C)[C@@H]1CC[C@@H](CC(=O)NCc3ccccc3Cl)O[C@H]1CO2,inactive
8,C[C@H](O)C#Cc1ccc2c(c1)O[C@@H](CN(C)C)[C@H](C)CN([C@@H](C)CO)S2(=O)=O,inactive
9,C[C@H](CO)N1C[C@H](C)[C@H](CN(C)C(=O)Nc2cccc3ccccc23)Oc2c(NC(=O)Nc3ccc(C(F)(F)F)cc3)cccc2C1=O,inactive
10,O=C(NCCS(=O)(=O)N1CCN(c2ccc(F)cc2)CC1)c1ccc(Br)o1,inactive
11,Cc1ccc([N+](=O)[O-])cc1NC(=O)CN(C(=O)c1ccccc1Cl)C1CCCCC1,inactive
12,CCS(=O)(=O)c1ncc(Cl)c(C(=O)Nc2ccc(S(=O)(=O)N3CCC(C)CC3)cc2)n1,inactive
13,COCC(C)n1c(SCc2nc(N)nc(Nc3ccccc3C)n2)nc2ccccc2c1=O (configuration not stated),inactive
14,C[C@H](CO)N1C[C@H](C)[C@H](CN(C)Cc2ccc(-c3ccccc3)cc2)Oc2ccc(NC(=O)CCCN(C)C)cc2C1=O,inactive
15,Cc1ccc(C(O)c2ncc(-c3cccc4ccccc34)[nH]2)cc1F (configuration not stated),inactive
16,CCN(Cc1ccncc1)C(=O)c1ccc2c(c1)S(=O)(=O)c1ccccc1C2=O,inactive
17,CO[C@@H]1CN(C)C(=O)c2ccc(NC(=O)c3ccc(-c4ccccc4)cc3)cc2OC[C@@H](C)NC[C@H]1C,inactive
18,CCc1ccc(NC(=O)CSc2nnc(-c3ccco3)o2)cc1,inactive
19,O=C(OCC(O)C(O)COC(=O)c1ccccc1)c1ccccc1 (configuration not stated),inactive

row,Structure (SMILES),outcome
1,O=C(C[C@@H]1C[C@@H]2c3cc(NC(=O)c4ccc5c(c4)OCO5)ccc3O[C@@H]2[C@@H](CO)O1)NCc1ccc(Oc2ccccc2)cc1,inactive
2,O=C(CN1CCCC1)Nc1ccc(Oc2ccc(NC(=O)CN3CCCC3)cc2)cc1,inactive
3,CC(NC(=O)CSc1ccc(S(=O)(=O)N2CCOCC2)cn1)c1ccc(Cl)cc1Cl (configuration not stated),inactive
4,C[C@H](O)C#Cc1ccc2c(c1)O[C@H](CN(C)C)[C@@H](C)CN([C@H](C)CO)S2(=O)=O,inactive
5,N#C[C@@H]1[C@H](c2ccccc2C2=CCCCC2)[C@@H](CO)N1S(=O)(=O)c1ccccc1,inactive
6,COc1cccc(-c2ccc3c(c2)[C@H]2[C@H](CCN2S(=O)(=O)c2cccc(OC)c2)[C@@H](CO)N3)c1,inactive
7,Cc1ccc(S(=O)(=O)N2CC3(C)CN(S(=O)(=O)c4ccc(C)cc4)CC(C)(C2)C3=O)cc1,inactive
8,CO[C@H]1CN(C)C(=O)c2ccc(NC(=O)Nc3ccc(Cl)c(Cl)c3)cc2OC[C@H](C)NC[C@H]1C,inactive
9,O=C(Nc1ccccc1F)N1C[C@@H]2[C@H](c3ccccc31)[C@H](CO)N2C(=O)C1CC1,inactive
10,Cc1ccc(NC(=O)COC(=O)c2cc(Cl)ccc2[N+](=O)[O-])c(C)c1,inactive
11,Cc1cccc(N2CCN(S(=O)(=O)c3cn(C)cn3)CC2)c1C,inactive
12,COCC(=O)Nc1ccc2c(c1)C(=O)N(C)[C@@H]1CC[C@@H](CC(=O)NCc3ccccc3Cl)O[C@@H]1CO2,inactive
13,N#Cc1ccc(-c2ccc3c(c2)[C@@H]2[C@@H](CCN2S(=O)(=O)c2cccc(F)c2)[C@H](CO)N3)cc1,inactive
14,COc1ccc(-c2oc3ncnc(NCCCN4CCOCC4)c3c2-c2ccc(OC)cc2)cc1,inactive
15,Cc1ccc(O)c(-c2cc(-c3cccc(Br)c3)n[nH]2)c1,inactive
16,O=C(Nc1cc(Sc2nc3ccccc3s2)cc([N+](=O)[O-])c1)c1ccccc1F,inactive
17,C[C@@H]1CN([C@@H](C)CO)C(=O)c2cc(-c3ccccc3)cnc2O[C@@H]1CN(C)Cc1ccccc1,inactive
18,COc1ccccc1CNc1nc(NCc2cnc(C)cn2)c2sccc2n1,inactive
